Measurements reported in PubChem BioAssay AID492973 (The Scripps Research Institute Molecular Screening Center, 2010).
Activity calls are given as the source filed them.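 The calls were made as follows: active = inhibition above 50% of the enzyme in parasite cell lysate; inactive = the rest.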

assay: malaria lysate leucine aminopeptidase inhibition – cell lysate, fluorescence, Plasmodium falciparum lysate, powder samples, late-stage follow-up (AID 492973); details: P. falciparum cell lysate, H-Leu-NHMec fluorescence; at 5 µM; hits give high values

| Structure (SMILES) | inhibition |
| --- | --- |
| CC(C)c1ccc(NC(=O)[C@H]2CCCC[C@H]2C(=O)O)cc1 | 27% (inactive) |
| S=c1nc(-c2cccc(Cl)c2)[nH][nH]1 | 22% (inactive) |
| COC(=O)c1cccc(NC(=O)CSc2nc(C)cc(=O)[nH]2)c1 | 26% (inactive) |
| COc1ccc(C(C)(C)C)cc1NC(=O)[C@H]1CC=CC[C@H]1C(=O)O | 40% (inactive) |
| CCOC(=O)c1c(-c2cccc(C)c2)csc1NC(=O)[C@H]1CC=CC[C@H]1C(=O)O | 26% (inactive) |
| Cc1ccc(-n2c(C)cc(C(=O)COC(=O)c3ccc[nH]c3=O)c2C)cc1 | 43% (inactive) |
| COc1cc(NC(=O)CSc2nc3c(C)ccc(C)c3cc2C)c(C(=O)O)cc1OC | 74% (active) |
| COC(=O)c1c(NC(=O)[C@H]2CCCC[C@H]2C(=O)O)sc2c1CCCCC2 | 65% (active) |
| C=CCn1c(SCC(=O)Nc2cccc3ccccc23)nc(O)c(CC)c1=O | 31% (inactive) |
| O=C(Nc1cc(Cl)ccc1Cl)[C@H]1CC=CC[C@H]1C(=O)O | 9% (inactive) |
| CCc1cc2cc(OC)ccc2nc1SCC(=O)Nc1cc(OC)c(OC)cc1C(=O)O | 68% (active) |
| O=C(Nc1cccc(Cl)c1)[C@H]1CC=CC[C@H]1C(=O)O | 24% (inactive) |
| COc1ccc(-c2cc(=O)[nH][nH]2)cc1 | 22% (inactive) |
| Cc1cc(C(=O)COC(=O)c2ccc[nH]c2=O)c(C)n1-c1ccc(F)cc1 | 32% (inactive) |
| CCOC(=O)c1c(NC(=O)[C@@H]2C3CCC(O3)[C@@H]2C(=O)O)sc(C)c1-c1ccc(C)cc1 (stereo not given in full) | 29% (inactive) |
| O=C(CSc1nc(O)cc(=O)n1-c1ccccc1)Nc1ccc2c3c(cccc13)CC2 | 22% (inactive) |
| COc1ccc(-c2cc(=O)[nH][nH]2)cc1OC | 8% (inactive) |
| COc1ccc2nc(SCC(=O)Nc3cc(OC)c(OC)cc3C(=O)O)c(C)cc2c1 | 66% (active) |
| N#Cc1c(NC(=O)[C@@H]2C3C=CC(C3)[C@@H]2C(=O)O)sc2c1CCCCC2 (stereo not given in full) | 30% (inactive) |
| O=c1cc(-c2ccc(Cl)c(Cl)c2)[nH][nH]1 | 13% (inactive) |
| COc1ccc(NC(=O)CSC2=NC(=O)CC(C)=N2)cc1 | 27% (inactive) |
| O=C(CSc1nccc(=O)[nH]1)Nc1ccc(Br)c(Cl)c1 | 43% (inactive) |
| Cc1ccc(-n2c(C)cc(C(=O)COC(=O)c3ccc[nH]c3=O)c2C)cc1C | 54% (active) |
| COC(=O)c1c(NC(=O)[C@H]2CC=CC[C@H]2C(=O)O)sc(C)c1C | 31% (inactive) |
| CCn1c2ccccc2c2cc(NC(=O)CSc3nccc(=O)[nH]3)ccc21 | 49% (inactive) |
